PfHsp40 yeast: rescue of PfHsp40-mediated yeast toxicity; S. cerevisiae expressing PfHsp40, growth rescue, ATP luminescence; growth rescue, % at 12.5 µM; 340,000 compounds, 0.68% hits; AID 504582; in the data active = growth rescue above about 28%, passing the limit was not always enough;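 also: yeast W303a lacking pdr1 and pdr3 grown in galactose medium; growth measured after three days at 30 °C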
Mtb BioA inh: inhibitors of Mycobacterium tuberculosis BioA enzyme. purified M. tuberculosis BioA enzyme, plate reader. inhibition, % at 9.99 µM. 360,000 compounds, 0.096% hits; in the data active = inhibition above about 40%
BJeLR viability: BJeLR cell viability loss; inhibition, % (concentration not given with the values); BJeLR (HRASV12) viability, CellTiter-Glo ATP luminescence, 48 h; 300,000 compounds, 0.17% hits; in the data active = inhibition above about 50%
SARS 3CLpro inh: SARS-CoV 3CLpro protease inhibition | P0C6X7 | recombinant SARS-CoV 3CLpro, quenched FRET peptide cleavage | inhibition, % at 6 µM | 290,000 compounds, 0.14% hits | AID 1706; in the data active = inhibition above about 12%
MazF activator: activators of E. coli MazEF toxin-antitoxin RNase | P0AE70 | FAM/BHQ RNA-DNA oligo cleavage fluorescence, 5 h | activation, % at 20 µM | 350,000 compounds, 0.32% hits; in the data active = activation above about 50%
Target sequence (P0AE70 whole entry, looked up): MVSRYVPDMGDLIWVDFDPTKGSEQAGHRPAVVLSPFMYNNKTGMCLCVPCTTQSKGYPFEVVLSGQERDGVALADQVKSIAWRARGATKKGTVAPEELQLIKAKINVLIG
Y pestis TopoI: inhibitors of Yersinia pestis topoisomerase I | Y. pestis Topo-I cleavage product accumulation, plate reader | activity, % at 10 µM | 360,000 compounds, 0.064% hits; in the data active = activity above about 50%, passing the limit was not always enough
Starred values were filed as active, the others as inactive. Hits are enriched below; roughly 1.1% of the tested compounds scored in any of these assays.

Results for O=C(NCC[C@H]1CC[C@H](NS(=O)(=O)Cc2ccccc2)[C@@H](CO)O1)C1CCC1 ?
Mtb BioA inh: -3

Results for C=CCn1c(O)c(N=Nc2ccccc2O)c2ccccc21 ?
PfHsp40 yeast: 1; Mtb BioA inh: -3; MazF activator: 311*; Y pestis TopoI: -17

How did Cc1noc(C)c1NC(=O)N(C)C[C@H]1Oc2c(NC(=O)NC3CCCCC3)cccc2C(=O)N([C@H](C)CO)C[C@@H]1C do in these assays?
Mtb BioA inh: 5

What do the screens show for `O=C(O)C1Cc2[nH]cnc2C(c2ccc(F)cc2)N1` (stereo not drawn)?
PfHsp40 yeast: 61*; BJeLR viability: -10; SARS 3CLpro inh: -6; MazF activator: -5; Y pestis TopoI: 2

Results for Cc1cc(C)cc(N2C(=O)NC(=O)/C(=C\c3cc(C)n(C)c3C)C2=O)c1 ?
PfHsp40 yeast: 2; BJeLR viability: 4; SARS 3CLpro inh: 3; MazF activator: 92*; Y pestis TopoI: 3

How did Cc1ccc(S(=O)(=O)c2ccc([N+](=O)[O-])o2)cc1 do in these assays?
PfHsp40 yeast: 265*; MazF activator: 7; Y pestis TopoI: 7

Results for C[C@@H]1CN([C@H](C)CO)S(=O)(=O)c2ccc(C3=CCCC3)cc2O[C@@H]1CN(C)Cc1cccc(C(=O)O)c1 ?
Mtb BioA inh: -1

How did O=C(Nc1ccccc1F)N1C[C@@H]2[C@H](c3ccccc31)[C@H](CO)N2C(=O)c1ccc(F)cc1 do in these assays?
Mtb BioA inh: -3

What do the screens show for `O=C(/C=C/c1ccc(F)cc1)NC(=S)Nc1ccccc1`?
PfHsp40 yeast: 1; Mtb BioA inh: 0; BJeLR viability: 1; SARS 3CLpro inh: 1; MazF activator: -25; Y pestis TopoI: -1

How did COc1cc(C2NC(=O)NC(C)=C2C(C)=O)cc(OC)c1OC (stereo not drawn) do in these assays?
PfHsp40 yeast: 0; BJeLR viability: 3; SARS 3CLpro inh: 4; MazF activator: -6; Y pestis TopoI: -8

Results for O=C1c2ccccc2C(=O)N1C/C=C/c1ccccc1 ?
PfHsp40 yeast: 1; Mtb BioA inh: -1; BJeLR viability: -4; SARS 3CLpro inh: -6; MazF activator: -2; Y pestis TopoI: 18

Results for O=C1CC(O)(C(F)(F)F)Oc2c1ccc1ccccc21 (stereo not drawn) ?
PfHsp40 yeast: 54*; Mtb BioA inh: 0; BJeLR viability: 2; SARS 3CLpro inh: 3; MazF activator: -3; Y pestis TopoI: -1

How did CCCCCCn1c(=O)[nH]c2nc3cc(N)ccc3nc2c1=O do in these assays?
BJeLR viability: -14; SARS 3CLpro inh: -7; MazF activator: 364*

Results for COc1cccc(CNC(=O)C[C@@H]2C=C[C@@H](NC(=O)C3CCOCC3)[C@@H](CO)O2)c1 ?
Mtb BioA inh: 1

Results for CN1C(=O)c2cc(NC(=O)Nc3ccccc3F)ccc2OC[C@@H]2O[C@@H](CC(=O)O)CC[C@@H]21 ?
Mtb BioA inh: -2

Results for COCCNC(=O)C[C@@H]1CC[C@@H]2[C@@H](COc3ccc(NC(=O)C4CCOCC4)cc3C(=O)N2C)O1 ?
Mtb BioA inh: -1

How did COc1ccc(S(=O)(=O)Nc2ccc3c(c2)C(=O)N([C@@H](C)CO)C[C@H](C)[C@H](CN(C)C)OCCCC[C@@H](C)O3)cc1 do in these assays?
Mtb BioA inh: 1

How did C[C@@H]1CN([C@@H](C)CO)S(=O)(=O)c2ccc(C#CC3(O)CCCC3)cc2O[C@H]1CN(C)C(=O)Nc1ccccc1 do in these assays?
Mtb BioA inh: 1

How did OC(Cn1ccnc1)c1ccc(Cl)cc1Cl (stereo not drawn) do in these assays?
PfHsp40 yeast: -1; Mtb BioA inh: 0; BJeLR viability: 1; SARS 3CLpro inh: 3; MazF activator: 159*; Y pestis TopoI: 5

Results for O=S(=O)(Nc1cc(Sc2cccc3cccnc23)c(O)c2ccccc12)c1ccccc1 ?
BJeLR viability: 125*; SARS 3CLpro inh: 9

What do the screens show for `O=[N+]([O-])c1cccnc1S(=O)(=O)c1ccccc1`?
PfHsp40 yeast: 104*; BJeLR viability: -1; SARS 3CLpro inh: -2; MazF activator: 6; Y pestis TopoI: -1

What do the screens show for `CCOc1ccc(-n2c(-c3ccccc3)c[n+]3c2CCCCC3)cc1`?
PfHsp40 yeast: 0; BJeLR viability: 12; SARS 3CLpro inh: 0; MazF activator: 5; Y pestis TopoI: 9

How did CCn1c(=O)c(C(=O)NNC(=O)c2ccccc2Cl)c(O)c2ccccc21 do in these assays?
PfHsp40 yeast: 34*; Mtb BioA inh: 0; BJeLR viability: 3; SARS 3CLpro inh: 1; MazF activator: 9; Y pestis TopoI: 3

Results for O=C(N/N=C/c1ccc(F)cc1)c1ccc(OCc2ccccc2)cc1 ?
PfHsp40 yeast: -1; Mtb BioA inh: 0; BJeLR viability: -5; SARS 3CLpro inh: 7; MazF activator: -17; Y pestis TopoI: 1

What do the screens show for `Cc1cccc2cc3c(N)c(C(=O)N4CCc5ccccc54)sc3nc12`?
PfHsp40 yeast: -1; Mtb BioA inh: -2; BJeLR viability: -9; SARS 3CLpro inh: 0; MazF activator: 86*; Y pestis TopoI: -7

How did CN(C)C(=O)CCc1ccc2c3c([nH]c2c1)[C@]1(CCC2CCCC2)[C@@H](C(=O)N2CCOCC2)C[C@H](CC(=O)NCCN2CCOCC2)C(=O)N1CC3 do in these assays?
PfHsp40 yeast: 0; Mtb BioA inh: -2; MazF activator: 4; Y pestis TopoI: 27

What do the screens show for `CCCCN(CCCC)C(=O)C1(P(=O)(c2ccccc2)c2ccccc2)CCC1`?
PfHsp40 yeast: 0; Mtb BioA inh: 2; BJeLR viability: 3; SARS 3CLpro inh: 6; MazF activator: -7; Y pestis TopoI: 55*

What do the screens show for `CCN1C(=O)C(=Cc2cc(C)n(C3CC3)c2C)C(=O)N(CC)C1=S`?
PfHsp40 yeast: 0; Mtb BioA inh: 0; BJeLR viability: -8; SARS 3CLpro inh: -5; MazF activator: 677*; Y pestis TopoI: -3

Results for NNC(=O)CN1CCN(c2ncc(C(F)(F)F)cc2Cl)CC1 ?
PfHsp40 yeast: 0; BJeLR viability: 3; SARS 3CLpro inh: 2; MazF activator: 5; Y pestis TopoI: 6

What do the screens show for `COc1ccc(C2CC(c3ccccc3)=NN2C(=O)COC(=O)c2cccc(S(=O)(=O)N3CCOCC3)c2)cc1` (stereo not drawn)?
PfHsp40 yeast: 2; BJeLR viability: -5; SARS 3CLpro inh: -2; MazF activator: -4; Y pestis TopoI: 60*

What do the screens show for `O=C(C[C@@H]1CC[C@H](NS(=O)(=O)c2cccc(F)c2)[C@H](CO)O1)NCc1ccc2c(c1)OCO2`?
Mtb BioA inh: -1

What do the screens show for `C[C@@H]1CCCCO[C@@H](CN(C)C(=O)Nc2ccc(F)cc2)[C@@H](C)CN([C@H](C)CO)C(=O)c2cc(NC(=O)c3ccccc3)ccc2O1`?
Mtb BioA inh: -2
